TDP1 cell noCPT = qHTS for Inhibitors of human tyrosyl-DNA phosphodiesterase 1 (TDP1): qHTS in cells in absence of CPT; AID 686978, 2013; actives 15% (n = 420,000); DT40 Tdp1-/- hTDP1 cells, no CPT, ATP luminescence, 48 h; Potency, µM (top dose mostly 46.2 µM), for inactives: at the highest dose activity change, negative = growth inhibition, most hits filed as inhibitors; further: nearly all actives have a fitted effect of over 55% in size
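Chicken DT40 Tdp1-/- cells stably complemented with human TDP1 were seeded at 400 cells/well with DMSO in place of 20 nM camptothecin. After compound pinning, cells grew at least 48 hr at 37 °C; viability read by CellTiter-Glo luminescence.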
HT1080 IDH1KD tx = qHTS for induction of synthetic lethality in tumor cells producing 2HG: qHTS for the HT-1080-IDH1KD cell line; HT-1080 IDH1 knockdown viability, ATP luminescence, 48 h; Potency, µM (doses to about 46.1 µM), for inactives: at the highest dose activity, negative = toxicity, usual class: cytotoxic; actives 2% (n = 360,000);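 further: 0% = DMSO wells and -100% = cell-free medium wells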
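Viability of IDH1-knockdown HT-1080 fibrosarcoma cells was assessed by CellTiter-Glo after 48 h at 37 °C with titrated compound; concentration-effect curves were classified by fit quality and response size.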
KB-V1 cytotox = qHTS assay for MDR1-selective chemotherapeutics: Primary screen using the drug-selected MDR subline cells KB-V1; actives 3.4% (n = 400,000); AID 1347076, 2019; Potency, µM (top dose mostly 46.1 µM), most hits filed as cytotoxic; KB-V1 MDR cells viability, CellTiter-Glo, 72 h; further: nearly all actives have a fitted effect of over 60% in size
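Drug-selected KB-V1 cells, grown in DMEM lacking phenol red with 10% FBS, receive compound titrations; after three days at 37 degrees C, surviving cell ATP is quantified by CellTiter-Glo luminescence and responses normalized and curve-fitted.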
KB-3-1 tox = qHTS assay for MDR1-selective chemotherapeutics: Primary screen using the parental adenocarcinoma cell KB-3-1; actives 1.4% (n = 400,000); KB-3-1 viability, CellTiter-Glo ATP luminescence, 72 h; Potency, µM (doses to about 46.1 µM), usual class: cytotoxic; further: nearly all actives have a fitted effect of over 60% in size
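Cells are dispensed, compounds pinned in, plates held at 37 °C for 72 h, then CellTiter-Glo is added and luminescence read after 10 minutes. Cell line: parental KB-3-1 in phenol-red-free DMEM, 10% FBS.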
TDP1 cell CPT = qHTS for Inhibitors of human tyrosyl-DNA phosphodiesterase 1 (TDP1): qHTS in cells in presence of CPT | Potency, µM (titrated, usually from 46.2 µM), without a hit: at the top dose activity change, negative = growth inhibition, actives largely listed as inhibitors | actives 12% (n = 420,000) | chicken DT40 Tdp1-/-;hTDP1 cells + 20 nM CPT, ATP luminescence, 48 h | AID 686979, 2013; further: nearly all actives have a fitted effect of over 55% in size
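Chicken DT40 Tdp1-/- cells complemented with human TDP1, 400 cells/well, exposed to compounds plus 20 nM camptothecin for at least 48 h at 37 C; viability read as ATP content by CellTiter-Glo luminescence.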
HT1080NT lethal = qHTS for induction of synthetic lethality in tumor cells producing 2HG: qHTS for the HT-1080-NT fibrosarcoma cell line | HT-1080-NT fibrosarcoma viability, CellTiter-Glo ATP luminescence, 48 h | Potency, µM (doses to about 46.1 µM), for inactives: top-dose activity, negative = less viability, hits mostly cytotoxic | actives 1.6% (n = 360,000) | AID 686970, 2013;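 further: NT is the 2HG producing partner of a matched IDH1 knockdown line; 0% = DMSO-treated cells and -100% = media-only wells without cells; nearly all actives have a fitted effect of over 55% in size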
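Toxicity toward the 2HG-producing NT line was scored as %Activity, normalised to DMSO and no-cell wells, from CellTiter-Glo luminescence after 48 hours' treatment.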
Numbers without * were called inactive; i = inactive; ? = inconclusive; . = not tested or not shown. Compounds with a hit are over-represented: about 19% of the library has one in this group of screens. The call rests on the fitted dose curve; in most records, active means well fitted curve in the direction sought with a large enough effect; inconclusive means small, poorly fitted or top-dose-only effect, or another doubt; inactive means no such curve, though single readings can be large; an effect the other way counts as inactive or inconclusive. Unless noted, on the % scale 0 is the no-effect control and ±100 the full control effect; potency means the concentration at half of the fitted maximal effect.

SMILES	TDP1 cell noCPT	HT1080 IDH1KD tx	KB-V1 cytotox	KB-3-1 tox	TDP1 cell CPT	HT1080NT lethal
NC(N)=N/N=C/c1ccc(OCc2ccc(Cl)cc2)cc1	?	?	21µM*	i	21µM*	16µM*
CC(OC(=O)CNC(=O)c1ccc(Cl)cc1)C(=O)NC1CCCCC1C (stereo not drawn)	-13%	6%	i	i	15%	12%
O=C(COc1ccc(F)cc1)NNC(=O)Cn1ccc(C(F)(F)F)n1	-1%	6%	i	i	-16%	-7%
CC(C)(C)OC(=O)NCc1ccc(NC(=O)c2nc[nH]c2C(=O)N[C@@H](Cc2ccccc2)C(=O)OC(C)(C)C)cc1	12µM*	-29%	i	?	15µM*	-23%
Cn1nc(-c2ccc(F)cc2)nc2c(=O)n(C)c(=O)nc1-2	0.63µM*	.	5.2µM*	2.9µM*	0.45µM*	.
CCOC(=O)CCCCCC(=O)Nc1ccc2c(c1)CC(=O)N([C@H](C)CO)C[C@H](C)[C@H](CN(C)S(=O)(=O)c1ccc(OC)cc1)O2	-17%	4%	i	i	?	7%
C[C@@]12C(C[C@H](O)[C@@]34C[C@@H](CCC13)[C@@H](CO)C4=O)[C@](C)(C(=O)O)CC[C@@H]2O (stereo partly drawn)	?	?	i	i	?	29µM*
N#CCCN(C(=O)Nc1ccc(Cl)c(Cl)c1)c1ccccc1	-30%	-9%	?	i	-18%	1%
COc1ccc(C2CC(c3ccc4ccccc4c3OC(C)=O)=NN2C(C)=O)cc1 (stereo not drawn)	9.2µM*	?	i	?	10µM*	?
O=C(Nc1ccccn1)C(c1ccccc1)c1ccccc1	21µM*	-1%	i	i	15µM*	-10%
O=C(c1ccc(-c2nc3ccccc3s2)s1)N1CCOCC1	?	?	?	?	?	8.2µM*
COc1cc(/C=N/NC(=O)Cc2nnc(N)s2)cc(OC)c1OC	-6%	14%	i	i	5%	4%
O=S(=O)(c1ccc2[nH]c3c(c2c1)CCCC3)N1CCN(c2cccc(C(F)(F)F)c2)CC1	?	.	i	i	?	.
CCOc1ccc(C(=O)N2CCN(c3cccc(Cl)c3)CC2)cc1	?	-3%	i	i	-19%	0%
Cc1cc(C)c2sc(N(CCN(C)C)C(=O)c3c(F)cccc3F)nc2c1	?	?	?	i	-29%	-14%
NNC(=O)c1cc2ccccc2[nH]1	-5%	2.1µM*	i	?	5%	?
Cc1cccc(NS(=O)(=O)c2ccc(C(=O)NCC3CCCO3)cc2)c1C (stereo not drawn)	-17%	6%	i	i	-18%	9%
Cc1ccccc1NC(=O)c1ccc(Cn2cc([N+](=O)[O-])cn2)o1	1%	-1%	i	i	0%	-2%
CC(=O)Nc1ccc(N(CC(=O)NC2CCCCC2)C(=O)Cn2nnc(-c3ccccc3)n2)cc1	5%	4%	?	?	4%	7%
O=C(NC(c1ccc(-c2ccccc2)cc1)c1cnccn1)C1CCN(CCCOc2ccccc2)CC1 (stereo not drawn)	13µM*	9.2µM*	i	?	23µM*	?
CCOc1cc2c(cc1OCC)C(c1ccc(OC)cc1)N(c1ccccc1)C(=O)C2 (stereo not drawn)	9%	-6%	i	i	-4%	0%
Cc1nn(-c2ccccc2)c2c1N(CC(=O)N1CCN(c3ccc(F)cc3)CC1)C(=O)CS2	21µM*	.	i	i	?	.
CCOC(=O)c1cnc(-c2ccccc2)nc1Oc1ccc(OC)cc1	17%	4%	i	i	-1%	2%
C[C@@H]1CN([C@@H](C)CO)C(=O)CCCn2nncc2CO[C@@H]1CN(C)S(=O)(=O)c1ccc2ccccc2c1	-19%	-3%	i	i	?	3%

Screening results from PubChem.
